Assay results from PubChem BioAssay AID2685 (National Center for Advancing Translational Sciences (NCATS), 2010).
Hit rate of the full screen: of about 320,000 compounds, about 2,100 (0.66%) were called active. Not shown: some 53% with an inconclusive outcome. The call rests on the fitted dose curve; in most records, active means well fitted inhibition curve with a large enough effect in the signal ratio, with a control signal flat (not every such curve was filed as active); inconclusive means small, poorly fitted or top-dose-only effect, or effect the other way, or a change in a side signal; inactive means flat fitted curve, though single readings scatter; the % refers to the signal ratio. The entries come from a sample that favours actives as a whole.

experiment: qHTS Assay for Lipid Storage Modulators in Drosophila S3 Cells; conditions: BODIPY lipid droplet fluorescence, 18-24 h, cells fed with added oleic acid; cell number change: measured here: cell count max response; series mostly up to 46.1 µM;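 on cell number change: cells counted by Cell Tracker Red CMTPX staining in the red channel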; on lipid storage change, negative = inhibition: on the % scale 0 is the no-effect control and ±100 the full control effect
Procedure, shortened: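 Laser-scanning cytometry quantifies lipid droplet accumulation (500–530 nm total intensity; droplet/cell object ratio) in oleic acid-fed (400 uM added) Drosophila S3 cells treated with a concentration series. 20 uM Triacsin C defined 100% inhibition.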
Potency means the concentration at half of the fitted maximal effect.

Compound | Potency | cell number change [%] | lipid storage change, negative = inhibition
COC(=O)CC1NCCNC1=O (configuration not stated) | 0.0326 µM (active) | -8.44 | –
COc1cccc(CN2C(=O)C(C)N(C(=O)c3ccccc3)c3ccccc32)c1 (configuration not stated) | inactive | -9.22 | –
CCCN(CCC)Cc1c(C(=O)N/N=C/c2c[nH]c3ccccc23)nnn1-c1nonc1N | inactive | 9.46 | –
O=C(O)c1ccc(CSc2nnc(-c3ccco3)o2)cc1 | 1.84 µM (active) | – | –
CS(=O)(=O)N1CCC(C(=O)NCC2CCCO2)CC1 (configuration not stated) | 2.31 µM (active) | -2.74 | –
CC(NC(=O)c1cccc(N(C)C)c1)c1ccc(-n2ccnc2)cc1 (configuration not stated) | inactive | – | –
COc1ccc(N2CCN(CC(=O)c3ccccc3)CC2)cc1 | inactive | 8.26 | –
CCOC(=O)c1ccc(NC(=O)CCc2nc(-c3ccc(C)cc3)no2)cc1 | inactive | – | –
Cn1c2ccccc2c(=O)c2ccc(C#Cc3ccc(N)cc3)cc21 | inactive | 2.27 | –
CCn1cc(C(=O)OCC(=O)OC2CC(C)CCC2C(C)C)c(=O)c2ccc(C)nc21 (configuration not stated) | inactive | – | –
COC(=O)CCC(=O)NN1C(=O)c2ccccc2C1=O | inactive | 9.79 | –
Cc1ccnc2nc(C(=O)Nc3nccs3)nn12 | inactive | -14.4 | –
CCOC(=O)c1sc(NC(=O)CCc2ccccc2)nc1C | inactive | 3.17 | –
CC(C)CC(=O)NC(c1ccccc1)c1c(O)ccc2ccccc12 (configuration not stated) | inactive | -6.8 | –
CC1(C)CC(O)C(C)(C)N1O (configuration not stated) | inactive | 0.759 | –
Cc1ccc(-n2cc(S(=O)(=O)c3ccc(C)cc3)[nH]c2=O)cc1 | inactive | 12.8 | –
Fc1ccc(NC(=S)N2CCc3ccccc32)cc1 | 16.4 µM (active) | -10.9 | –
CC(=O)N1CCc2c(sc(NC(=O)Cc3ccc(F)cc3)c2C#N)C1 | inactive | 7.34 | –
Cc1c(C)n(C)c2ccc(C(=O)NCCCN3CCN(c4ccc(F)cc4)CC3)cc12 | inactive | 4.18 | –
O=C(COC(=O)c1ccc(S(=O)(=O)N2CCOCC2)cc1)NCc1cccs1 | inactive | -3.56 | –

Compound | Potency | cell number change [%] | lipid storage change, negative = inhibition
Cc1cccc(N2C(=O)c3ccc(C(=O)Nc4c[nH]c(=O)[nH]c4=O)cc3C2=O)c1 | inactive | -0.423 | –
CC(=O)N1CCc2cc(Br)cc(S(=O)(=O)NCCCN3CCC(C)CC3)c21 | inactive | 6.06 | –
Cc1ccc(-c2csc(NC(=O)c3cccc(S(=O)(=O)N4CCN(C)CC4)c3)n2)cc1 | inactive | 13 | –
COc1ccc(C(C(=O)NCCC(C)C)N(CCO)C(=O)c2snc(C(N)=O)c2N)cc1 (configuration not stated) | inactive | -7.09 | –
COc1cnc(-c2ccccn2)nc1Oc1c(C)cccc1C | inactive | – | –
Cc1c([N+](=O)[O-])c([N+](=O)[O-])nn1CC(=O)NCCc1ccccc1 | inactive | 2.95 | –
CC(C)C(=O)Nc1nc(-c2ccc(S(=O)(=O)N3CCOCC3)cc2)cs1 | 5.17 µM (active) | -31.7 | –
O=c1[nH]c(C2CCCN(S(=O)(=O)c3cccc(F)c3)C2)nc2c1nnn2Cc1ccccc1 (configuration not stated) | inactive | 10.8 | –
CCOC(=O)COc1ccc(S(=O)(=O)Nc2ccc(C)cc2)cc1 | inactive | 11.3 | –
CCOc1cc(/C=C2\SC(=Nc3ccc(F)cc3)N(c3ccc(F)cc3)C2=O)ccc1OCC(=O)O | inactive | -5.36 | –
CCOc1ccc(-c2cc(CCCC(=O)NCc3ccco3)no2)cc1 | inactive | 7.38 | –
CCOC(=O)C(NCCc1ccccc1F)(NC(C)=O)C(F)(F)F (configuration not stated) | inactive | 0.435 | –
CN=C1S/C(=C\c2ccc(N3CCCC3)c(F)c2)C(=O)N1C | – | 2.34 | 4.4% [at 9.22 µM] (inactive)
O=C1O/C(=C\C(=O)N2CCOCC2)c2ccccc21 | inactive | 1.94 | –
Cc1c(Cc2ccccc2)c(=O)oc2cc(OCC(=O)N3CCC(C(N)=O)CC3)ccc12 | inactive | 23.5 | –
Cc1ccccc1N=C1N=C(N)c2ccccc21 | inactive | 4.71 | –
CCCCn1nnnc1SCC(=O)NNC(=O)c1ccco1 | inactive | 1.07 | –
CCCCc1cc(=O)oc2cc(OCC(=O)NC(Cc3c[nH]c4ccc(O)cc34)C(=O)O)ccc12 (configuration not stated) | inactive | -11.2 | –
Nc1ccc(C(=O)Nc2cccc(NC(=O)c3ccc(N)cc3)c2)cc1 | inactive | -20.4 | –
O=C(C/C=N/OCc1ccc(Cl)cc1Cl)c1ccc(Cl)cc1 | inactive | 4.16 | –

Compound | Potency | cell number change [%] | lipid storage change, negative = inhibition
CC(C)CCNC(=O)C(C)N(Cc1ccc(F)cc1)C(=O)c1ccc(CN2CCOCC2)o1 (configuration not stated) | inactive | -9.3 | –
CN=Cc1nc(-c2ccccc2)oc1O | inactive | 3.36 | –
CCCc1ccc(S(=O)(=O)N(C)S(=O)(=O)c2ccc(F)cc2)cc1 | 0.82 µM (active) | 17.6 | –
CCOC(=O)[C@H]1[C@H]2COc3cc(OC)ccc3[C@@H]2N2C(=O)c3cc(OC)ccc3NC(=O)[C@@]12C | inactive | -12.2 | –
CC(=O)N(C)c1ccc(NC(=O)c2ccco2)cc1 | inactive | -3.91 | –
CNS(=O)(=O)c1cccc2cccnc12 | – | 10 | 11.3% [at 9.22 µM] (inactive)
CC1CCN(C(=O)c2ccccc2NS(=O)(=O)c2ccccc2)CC1 | inactive | 7.63 | –
CC(=O)c1ccc(NC(=O)Nc2ccc(S(=O)(=O)N3CCCC3)cc2)cc1 | 9.2 µM (active) | -4.34 | –
Cc1cc2ccccn2c1C(C[N+](=O)[O-])c1ccc(N(C)C)cc1 (configuration not stated) | inactive | 12.9 | –
CC(C)CCNC(=O)CN(Cc1ccc2c(c1)OCO2)C(=O)CCC(=O)Nc1ccccn1 | inactive | 2.93 | –
O=C(c1ccc(=O)[nH]c1)N1CCN(S(=O)(=O)c2ccc3ccccc3c2)CC1 | inactive | -9.74 | –
COC(=O)C(C)n1nc(C)n(-c2ccc(C)cc2)c1=O (configuration not stated) | inactive | -11.2 | –
Cc1cc(OC(C)C(=O)NNC(=O)Nc2ccc(F)cc2F)cc(C)c1Cl (configuration not stated) | inactive | 12.3 | –
COc1ccc(CCNS(=O)(=O)c2ccc(Cl)cc2)cc1OC | 1.64 µM (active) | -15.3 | –
CN=C1S/C(=C\c2ccc(SC)cc2)C(=O)N1C | 0.13 µM (active) | 4.2 | –
Cc1nc2ncnn2c(C)c1CCC(=O)NC(C)CCc1ccco1 (configuration not stated) | inactive | -25.3 | –
COc1ccc(N2C(=O)C3CCCN3C2c2cccs2)cc1 (configuration not stated) | 8.2 µM (active) | – | –
COc1cccc(NC(=O)CCc2nnc3ccc(N4CCN(c5cccc(OC)c5)CC4)nn23)c1 | 9.2 µM (active) | -24.5 | –
Cc1ccc(-n2nc3c(c2NC(=O)CC(C)C)CS(=O)C3)cc1 (configuration not stated) | inactive | -3.89 | –
